According to article PMC11062922 (Nature Chemical Biology, 2023):
Where two headings read alike, the source gives them in different places.

Tests used:
MAP4K2 = details: read-out: apparent Kd, n = 1
MARK3 = details: read-out: apparent Kd, n = 1
[1] = compound concentrations:100 nM and 1000 nM (sheet 'Lestaurtinib' of Supplementary Table 1),run:Lestaurtinib_02364_R3,Plate:MR002
[2] = compound concentrations:100 nM and 1000 nM (sheet 'Lestaurtinib' of Supplementary Table 1),run:Lestaurtinib_02367_R2,Plate:MR003
[3] = compound concentrations:100 nM and 1000 nM (sheet 'Lestaurtinib' of Supplementary Table 1),run:Lestaurtinib_02381_R1,Plate:MR004
[4] = compound concentrations:100 nM and 1000 nM (sheet 'Lestaurtinib' of Supplementary Table 1),run:Lestaurtinib_02407_R1,Plate:MR005
[5] = compound concentrations:100 nM and 1000 nM (sheet 'Lestaurtinib' of Supplementary Table 1),run:Lestaurtinib_02407_R2,Plate:MR005
[6] = compound concentrations:100 nM and 1000 nM (sheet 'Lestaurtinib' of Supplementary Table 1),run:Lestaurtinib_02422_R1,Plate:MR006
[7] = compound concentrations:100 nM and 1000 nM (sheet 'Lestaurtinib' of Supplementary Table 1),run:Lestaurtinib_02422_R2,Plate:MR006
[8] = compound concentrations:100 nM and 1000 nM (sheet 'Lestaurtinib' of Supplementary Table 1),run:Lestaurtinib_02437_R3,Plate:MR007
[9] = compound concentrations:100 nM and 1000 nM (sheet 'Lestaurtinib' of Supplementary Table 1),run:Lestaurtinib_02438_R1,Plate:MR008
[10] = compound concentrations:100 nM and 1000 nM (sheet 'Lestaurtinib' of Supplementary Table 1),run:Lestaurtinib_02438_R2,Plate:MR008

Lestaurtinib
potency estimated from few doses (MAP4K2; [1]): 260 nM
potency estimated from few doses (MAP4K2; [2]): 163 nM
potency estimated from few doses (MAP4K2; [3]): 163 nM
potency estimated from few doses (MAP4K2; compound concentrations:100 nM and 1000 nM (sheet 'Lestaurtinib' of Supplementary Table 1),run:Lestaurtinib_02381_R3,Plate:MR004): 229 nM
potency estimated from few doses (MAP4K2; [4]): 134 nM
potency estimated from few doses (MAP4K2; [5]): 149 nM
potency estimated from few doses (MAP4K2; compound concentrations:100 nM and 1000 nM (sheet 'Lestaurtinib' of Supplementary Table 1),run:Lestaurtinib_02407_R3,Plate:MR005): 180 nM
potency estimated from few doses (MAP4K2; [6]): 191 nM
potency estimated from few doses (MAP4K2; [7]): 261 nM
potency estimated from few doses (MAP4K2; compound concentrations:100 nM and 1000 nM (sheet 'Lestaurtinib' of Supplementary Table 1),run:Lestaurtinib_02422_R3,Plate:MR006): 163 nM
potency estimated from few doses (MAP4K2; [8]): 29.8 nM
potency estimated from few doses (MAP4K2; [9]): 151 nM
potency estimated from few doses (MAP4K2; [10]): 277 nM
potency estimated from few doses (MAP4K2; compound concentrations:100 nM and 1000 nM (sheet 'Lestaurtinib' of Supplementary Table 1),run:Lestaurtinib_02473_R1,Plate:MR010): 197 nM
potency estimated from few doses (MAP4K2; compound concentrations:100 nM and 1000 nM (sheet 'Lestaurtinib' of Supplementary Table 1),run:Lestaurtinib_02473_R2,Plate:MR010): 202 nM
potency estimated from few doses (MAP4K2; compound concentrations:100 nM and 1000 nM (sheet 'Lestaurtinib' of Supplementary Table 1),run:Lestaurtinib_02482_R2,Plate:MR011): 222 nM
potency estimated from few doses (MAP4K2; compound concentrations:100 nM and 1000 nM (sheet 'Lestaurtinib' of Supplementary Table 1),run:Lestaurtinib_02487_R2,Plate:MR012): 182 nM
potency estimated from few doses (MAP4K2; compound concentrations:100 nM and 1000 nM (sheet 'Lestaurtinib' of Supplementary Table 1),run:Lestaurtinib_02487_R3,Plate:MR012): 244 nM
potency estimated from few doses (MAP4K2; compound concentrations:100 nM and 1000 nM (sheet 'Lestaurtinib' of Supplementary Table 1),run:Lestaurtinib_02496_R1,Plate:MR013): 231 nM
potency estimated from few doses (MAP4K2; compound concentrations:100 nM and 1000 nM (sheet 'Lestaurtinib' of Supplementary Table 1),run:Lestaurtinib_02566_R1,Plate:MR014): 259 nM
potency estimated from few doses (MAP4K2; compound concentrations:100 nM and 1000 nM (sheet 'Lestaurtinib' of Supplementary Table 1),run:Lestaurtinib_02566_R2,Plate:MR014): 180 nM
potency estimated from few doses (MAP4K2; compound concentrations:100 nM and 1000 nM (sheet 'Lestaurtinib' of Supplementary Table 1),run:Lestaurtinib_02566_R3,Plate:MR014): 159 nM
potency estimated from few doses (MAP4K2; compound concentrations:100 nM and 1000 nM (sheet 'Lestaurtinib' of Supplementary Table 1),run:Lestaurtinib_02572_R1,Plate:MR015): 196 nM
potency estimated from few doses (MAP4K2; compound concentrations:100 nM and 1000 nM (sheet 'Lestaurtinib' of Supplementary Table 1),run:Lestaurtinib_02572_R3,Plate:MR015): 235 nM
potency estimated from few doses (MAP4K2; compound concentrations:100 nM and 1000 nM (sheet 'Lestaurtinib' of Supplementary Table 1),run:Lestaurtinib_02577_R1,Plate:MR016): 199 nM
potency estimated from few doses (MAP4K2; compound concentrations:100 nM and 1000 nM (sheet 'Lestaurtinib' of Supplementary Table 1),run:Lestaurtinib_02577_R3,Plate:MR016): 131 nM
potency estimated from few doses (MAP4K2; compound concentrations:100 nM and 1000 nM (sheet 'Lestaurtinib' of Supplementary Table 1),run:Lestaurtinib_02584_R3,Plate:MR017): 245 nM
potency estimated from few doses (MAP4K2; compound concentrations:100 nM and 1000 nM (sheet 'Lestaurtinib' of Supplementary Table 1),run:Lestaurtinib_02601_R2,Plate:MR018): 153 nM
potency estimated from few doses (MAP4K2; compound concentrations:100 nM and 1000 nM (sheet 'Lestaurtinib' of Supplementary Table 1),run:Lestaurtinib_02606_R1,Plate:MR019): 184 nM
potency estimated from few doses (MAP4K2; compound concentrations:100 nM and 1000 nM (sheet 'Lestaurtinib' of Supplementary Table 1),run:Lestaurtinib_02606_R2,Plate:MR019): 278 nM
potency estimated from few doses (MAP4K2; compound concentrations:100 nM and 1000 nM (sheet 'Lestaurtinib' of Supplementary Table 1),run:Lestaurtinib_02606_R3,Plate:MR019): 191 nM
potency estimated from few doses (MAP4K2; compound concentrations:100 nM and 1000 nM (sheet 'Lestaurtinib' of Supplementary Table 1),run:Lestaurtinib_02724_R1,Plate:MR021): 279 nM
potency estimated from few doses (MAP4K2; compound concentrations:100 nM and 1000 nM (sheet 'Lestaurtinib' of Supplementary Table 1),run:Lestaurtinib_02724_R2,Plate:MR021): 279 nM
potency estimated from few doses (MAP4K2; compound concentrations:100 nM and 1000 nM (sheet 'Lestaurtinib' of Supplementary Table 1),run:Lestaurtinib_02724_R3,Plate:MR021): 269 nM
potency estimated from few doses (MAP4K2; compound concentrations:100 nM and 1000 nM (sheet 'Lestaurtinib' of Supplementary Table 1),run:Lestaurtinib_02741_R1,Plate:MR023): 191 nM
potency estimated from few doses (MAP4K2; compound concentrations:100 nM and 1000 nM (sheet 'Lestaurtinib' of Supplementary Table 1),run:Lestaurtinib_02741_R3,Plate:MR023): 237 nM
potency estimated from few doses (MAP4K2; compound concentrations:100 nM and 1000 nM (sheet 'Lestaurtinib' of Supplementary Table 1),run:Lestaurtinib_02748_R2,Plate:MR024): 289 nM
potency estimated from few doses (MAP4K2; compound concentrations:100 nM and 1000 nM (sheet 'Lestaurtinib' of Supplementary Table 1),run:Lestaurtinib_02752_R2,Plate:MR025): 134 nM
potency estimated from few doses (MAP4K2; compound concentrations:100 nM and 1000 nM (sheet 'Lestaurtinib' of Supplementary Table 1),run:Lestaurtinib_02752_R3,Plate:MR025): 136 nM
potency estimated from few doses (MAP4K2; compound concentrations:100 nM and 1000 nM (sheet 'Lestaurtinib' of Supplementary Table 1),run:Lestaurtinib_02765_R2,Plate:MR026): 199 nM
potency estimated from few doses (MAP4K2; compound concentrations:100 nM and 1000 nM (sheet 'Lestaurtinib' of Supplementary Table 1),run:Lestaurtinib_02765_R3,Plate:MR026): 158 nM
potency estimated from few doses (MAP4K2; compound concentrations:100 nM and 1000 nM (sheet 'Lestaurtinib' of Supplementary Table 1),run:Lestaurtinib_02766_R2,Plate:MR027): 220 nM
potency estimated from few doses (MAP4K2; compound concentrations:100 nM and 1000 nM (sheet 'Lestaurtinib' of Supplementary Table 1),run:Lestaurtinib_02766_R3,Plate:MR027): 231 nM
potency estimated from few doses (MAP4K2; compound concentrations:100 nM and 1000 nM (sheet 'Lestaurtinib' of Supplementary Table 1),run:Lestaurtinib_02768_R1,Plate:MR028): 190 nM
potency estimated from few doses (MAP4K2; compound concentrations:100 nM and 1000 nM (sheet 'Lestaurtinib' of Supplementary Table 1),run:Lestaurtinib_02768_R3,Plate:MR028): 196 nM
potency estimated from few doses (MAP4K2; compound concentrations:100 nM and 1000 nM (sheet 'Lestaurtinib' of Supplementary Table 1),run:Lestaurtinib_02795_R1,Plate:MR022): 199 nM
potency estimated from few doses (MAP4K2; compound concentrations:100 nM and 1000 nM (sheet 'Lestaurtinib' of Supplementary Table 1),run:Lestaurtinib_02795_R2,Plate:MR022): 146 nM
potency estimated from few doses (MAP4K2; compound concentrations:100 nM and 1000 nM (sheet 'Lestaurtinib' of Supplementary Table 1),run:Lestaurtinib_02795_R3,Plate:MR022): 377 nM
potency estimated from few doses (MAP4K2; compound concentrations:100 nM and 1000 nM (sheet 'Lestaurtinib' of Supplementary Table 1),run:Lestaurtinib_02802_R3,Plate:MR029): 290 nM
potency estimated from few doses (MAP4K2; compound concentrations:100 nM and 1000 nM (sheet 'Lestaurtinib' of Supplementary Table 1),run:Lestaurtinib_02896_R2,Plate:MR030): 215 nM
potency estimated from few doses (MAP4K2; compound concentrations:100 nM and 1000 nM (sheet 'Lestaurtinib' of Supplementary Table 1),run:Lestaurtinib_03172_R2,Plate:MR031): 295 nM
potency estimated from few doses (MAP4K2; compound concentrations:100 nM and 1000 nM (sheet 'Lestaurtinib' of Supplementary Table 1),run:Lestaurtinib_03172_R3,Plate:MR031): 235 nM
potency estimated from few doses (MAP4K2; compound concentrations:100 nM and 1000 nM (sheet 'Lestaurtinib' of Supplementary Table 1),run:Lestaurtinib_03252_R1,Plate:MR032): 130 nM
potency estimated from few doses (MAP4K2; compound concentrations:100 nM and 1000 nM (sheet 'Lestaurtinib' of Supplementary Table 1),run:Lestaurtinib_03260_R1,Plate:MR033): 372 nM
potency estimated from few doses (MAP4K2; compound concentrations:100 nM and 1000 nM (sheet 'Lestaurtinib' of Supplementary Table 1),run:Lestaurtinib_03260_R3,Plate:MR033): 228 nM
potency estimated from few doses (MARK3; compound concentrations:100 nM and 1000 nM (sheet 'Lestaurtinib' of Supplementary Table 1),run:Lestaurtinib_02364_R1,Plate:MR002): 132 nM
potency estimated from few doses (MARK3; [1]): 180 nM
potency estimated from few doses (MARK3; compound concentrations:100 nM and 1000 nM (sheet 'Lestaurtinib' of Supplementary Table 1),run:Lestaurtinib_02367_R1,Plate:MR003): 92.8 nM
potency estimated from few doses (MARK3; [2]): 160 nM
potency estimated from few doses (MARK3; [3]): 132 nM
potency estimated from few doses (MARK3; compound concentrations:100 nM and 1000 nM (sheet 'Lestaurtinib' of Supplementary Table 1),run:Lestaurtinib_02381_R2,Plate:MR004): 167 nM
potency estimated from few doses (MARK3; [4]): 160 nM
potency estimated from few doses (MARK3; [5]): 151 nM
potency estimated from few doses (MARK3; [6]): 169 nM
potency estimated from few doses (MARK3; [7]): 52.3 nM
potency estimated from few doses (MARK3; compound concentrations:100 nM and 1000 nM (sheet 'Lestaurtinib' of Supplementary Table 1),run:Lestaurtinib_02437_R1,Plate:MR007): 151 nM
potency estimated from few doses (MARK3; compound concentrations:100 nM and 1000 nM (sheet 'Lestaurtinib' of Supplementary Table 1),run:Lestaurtinib_02437_R2,Plate:MR007): 133 nM
potency estimated from few doses (MARK3; [8]): 23.2 nM
potency estimated from few doses (MARK3; [9]): 196 nM
potency estimated from few doses (MARK3; [10]): 160 nM
potency estimated from few doses (MARK3; compound concentrations:100 nM and 1000 nM (sheet 'Lestaurtinib' of Supplementary Table 1),run:Lestaurtinib_02443_R1,Plate:MR009): 202 nM
potency estimated from few doses (MARK3; compound concentrations:100 nM and 1000 nM (sheet 'Lestaurtinib' of Supplementary Table 1),run:Lestaurtinib_02443_R2,Plate:MR009): 181 nM
